According to ChEMBL document CHEMBL1157539, “Thousands of chemical starting points for antimalarial lead identification” (Nature, 2010):

System: Plasmodium falciparum
Assay: GSK_TCMDC: Inhibition of Plasmodium falciparum Dd2 in whole red blood cells, using parasite LDH activity as an index of growth. Test compounds present at 2uM
Assay type: functional

| Structure (SMILES) | Inhibition [%] |
| --- | --- |
| Cl.Clc1ccc2c(NCCc3ccccc3)ccnc2c1 | 99 |
| COc1ccc(CNCc2cccc(-c3ccc(-c4nc5cc(C(F)(F)F)ccc5[nH]4)cc3)c2)cc1.O=C(O)C(F)(F)F | 95 |
| O=c1cc(NCCCNCc2ccc(C(F)(F)F)c(F)c2)[nH]c2ccccc12 | 26 |
| Cc1ccc2[nH]c3c(c2c1)CC(C(=O)NCCC(C)C)NC31CCN(Cc2ccccc2)CC1 (configuration not stated) | 50 |
| SC(=Nc1ccc(Cl)c(Cl)c1)NN=Cc1ccccn1 | 85 |
| Cc1ccccc1CCNC(=O)c1ccc(N2CCN(c3ccncc3)CC2)nc1.O=C(O)C(F)(F)F | 20 |
| c1ccc(Oc2ccc(Nc3ccnc4cc(-c5cccc(CN6CCOCC6)c5)ccc34)cc2)cc1 | 100 |
| O=C(N[C@H]1CCN(Cc2ccc(OCCCN3CCCCC3)cc2)C1)c1cc(Cl)cc(Cl)c1 | 35 |
| NC(=O)c1cccc(C(=O)Nc2cccc(-c3ccc(-c4nc5ccccc5[nH]4)s3)c2)c1 | 69 |
| Cc1cc(C2CCN(CCCCNC(=O)c3ccc(-c4ccc(C(F)(F)F)cc4)cc3)CC2)c(C)cc1OCC#N | 58 |
| COc1cc2c(c(OC)c1[N+](=O)[O-])C=CC1(O2)N(C)c2ccc([N+](=O)[O-])cc2C1(C)C (configuration not stated) | 89 |
| CC1CN(c2nc(NCCc3ccc(O)cc3)nc(NCc3ccccc3-c3ccc(C(F)(F)F)cc3)n2)CC(C)N1 (configuration not stated) | 68 |
| O=C(Nc1cccc(C(F)(F)F)c1)c1cccc(S(=O)(=O)NC2CCN(CC3CCCCC3)C2)c1.O=C(O)C(F)(F)F (configuration not stated) | 45 |
| COc1cc(-c2ccc3c(-c4ccc(C(=O)N5CCN(C)CC5)cc4)n[nH]c3n2)cc(OC)c1OC | 54 |
| CC(C)Cc1ccc(N2CCN(CCCCNC(=O)c3ccc(NC(=O)c4ccc(Cl)c(Cl)c4)cc3)CC2)cc1 | 25 |
| CC(C)Cn1c(Sc2ccc(C#N)c([N+](=O)[O-])c2)nnc1-c1ccccc1Cl | 46 |
| Cn1cncc1CCN(Cc1ccc(-c2ccc(C(F)(F)F)cc2)cc1)C(=O)Cn1c(SCc2cccc(F)c2F)cc(=O)c2ccccc21 | 90 |
| Cc1cccc2nc(-c3ccc(-c4cccc(CN5CCC(C(N)=O)CC5)c4)cc3)[nH]c12.O=C(O)C(F)(F)F | 16 |
| CCOC(=O)c1ccc(N2CCN(c3cc(C)ccc3C)CC2)c(NC(=O)Nc2ccc(Cl)c(Cl)c2)c1 | 42 |
| Cl.O=C(Nc1cccc(C2=NCCCN2)c1)Nc1cccc(C2=NCCCN2)c1 | 70 |
| Cc1ccc2c(=NN=Cc3ccc(Cl)cc3)cc(C)[nH]c2c1 | 34 |
| COc1cc2nc(N3CCN(c4nc(N)c5cc(OC)c(OC)cc5n4)CC3)nc(N)c2cc1OC | 99 |
| COc1ccc2nccc([C@@H](O)CN3CCC(NCc4cc5c(Cl)cccc5[nH]4)CC3)c2c1.O=C(O)C(=O)O | 74 |
| COc1cccc2cc(C(=O)N[C@@H](CC(C)C)C(=O)N[C@H](/C=N/NC(=O)Cc3cccnc3)CCc3ccccc3)oc12 | 54 |
| CC(Nc1ccnc2cc(Cl)ccc12)c1ccc(S(N)(=O)=O)cc1 (configuration not stated) | 21 |
| COc1ccc(Nc2nccc(NCCNC(=O)c3cc4ccccc4s3)n2)cc1 | 7 |
| COc1ccc(-c2nc(-c3ccc([N+](=O)[O-])cc3)no2)cc1OC | 0 |
